Assay results taken from PubChem BioAssay.
Active and inactive are the calls of the source.

Experiments:
[1] = binders of probe aFSTL3 on microarray, primary screen, stem cell growth factor project, biochemical, small-molecule microarray, fluorescence 635/667 (AID 1064); details: higher = more signal;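 further: measures binding of the biotinylated anti-FSTL3 antibody to printed compounds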
[2] = binders from COS7 lysate, DM2A8 probe, primary screen, torsin A project, cell lysate, small-molecule microarray, fluorescence 635/667 (AID 1065); details: higher = more signal, COS7 lysate expressing mutant human TOR1A
[3] = binders of probe aFGF2 on microarray, primary screen, stem cell growth factor project, biochemical, small-molecule microarray, fluorescence 635/667 (AID 1067); details: higher = more signal;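 further: measures binding of biotinylated aFGF2 protein to printed compounds on slides; z-score merges feature fluorescence and signal-to-noise across triplicate slides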
[4] = binders of probe aFGF10 on microarray, primary screen, stem cell growth factor project, biochemical, small-molecule microarray, fluorescence 635/667 (AID 1071); details: higher = more signal;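 further: score merges 667 nm spot intensity and signal to noise from triplicate slides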
[5] = biological target: Neurogenic locus notch homolog protein 2 (Homo sapiens) (UniProt Q04721); assay: Notch2 binders on small-molecule microarrays, primary screen, biochemical, small-molecule microarray, 635 nm fluorescence, stem cell growth factors (AID 1073); details: Notch2 binding, higher = more signal
[6] = biological target: Pro-neuregulin-1, membrane-bound isoform (Homo sapiens) (UniProt Q02297); assay: NRG1 binders on small-molecule microarrays, primary screen, psychiatric disease protein project, biochemical, small-molecule microarray, fluorescence 635/667 (AID 1075); details: NRG1 binding, 635 nm fluorescence, higher = more signal;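 further: score combines 667 nm spot fluorescence with signal to noise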
[7] = tested on: Neuregulin-1 EGF-like domain; assay: binders of neuregulin-1 EGF-like domain, primary screen, biochemical, small-molecule microarray, 635 nm fluorescence (AID 1081); details: small-molecule microarray binding, higher = more signal;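 further: binding of the protein to compounds printed on small-molecule microarray slides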
[8] = FRG1 promoter luciferase signal modulators, primary screen, FRG1 inhibition for FSHD, cell-based, C2C12 myotubes, firefly/Renilla luciferase, luminescence (AID 1084); details: higher = more signal, called active from +8 up or from −8 down
[9] = binders of probe aFST on microarray, primary screen, stem cell growth factor project, biochemical, small-molecule microarray, fluorescence 635/667 (AID 1086); details: higher = more signal;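 further: score merges 667 nm fluorescence with signal-to-noise of each printed compound spot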
[10] = binders of probe aHhip on microarray, primary screen, stem cell growth factor project, biochemical, small-molecule microarray, fluorescence 635/667 (AID 1087); details: higher = more signal;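 further: score merges spot fluorescence at 667nm with spot signal to noise ratio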

Sequence of Neurogenic locus notch homolog protein 2 (Homo sapiens) (Q04721 whole entry, looked up, canonical isoform): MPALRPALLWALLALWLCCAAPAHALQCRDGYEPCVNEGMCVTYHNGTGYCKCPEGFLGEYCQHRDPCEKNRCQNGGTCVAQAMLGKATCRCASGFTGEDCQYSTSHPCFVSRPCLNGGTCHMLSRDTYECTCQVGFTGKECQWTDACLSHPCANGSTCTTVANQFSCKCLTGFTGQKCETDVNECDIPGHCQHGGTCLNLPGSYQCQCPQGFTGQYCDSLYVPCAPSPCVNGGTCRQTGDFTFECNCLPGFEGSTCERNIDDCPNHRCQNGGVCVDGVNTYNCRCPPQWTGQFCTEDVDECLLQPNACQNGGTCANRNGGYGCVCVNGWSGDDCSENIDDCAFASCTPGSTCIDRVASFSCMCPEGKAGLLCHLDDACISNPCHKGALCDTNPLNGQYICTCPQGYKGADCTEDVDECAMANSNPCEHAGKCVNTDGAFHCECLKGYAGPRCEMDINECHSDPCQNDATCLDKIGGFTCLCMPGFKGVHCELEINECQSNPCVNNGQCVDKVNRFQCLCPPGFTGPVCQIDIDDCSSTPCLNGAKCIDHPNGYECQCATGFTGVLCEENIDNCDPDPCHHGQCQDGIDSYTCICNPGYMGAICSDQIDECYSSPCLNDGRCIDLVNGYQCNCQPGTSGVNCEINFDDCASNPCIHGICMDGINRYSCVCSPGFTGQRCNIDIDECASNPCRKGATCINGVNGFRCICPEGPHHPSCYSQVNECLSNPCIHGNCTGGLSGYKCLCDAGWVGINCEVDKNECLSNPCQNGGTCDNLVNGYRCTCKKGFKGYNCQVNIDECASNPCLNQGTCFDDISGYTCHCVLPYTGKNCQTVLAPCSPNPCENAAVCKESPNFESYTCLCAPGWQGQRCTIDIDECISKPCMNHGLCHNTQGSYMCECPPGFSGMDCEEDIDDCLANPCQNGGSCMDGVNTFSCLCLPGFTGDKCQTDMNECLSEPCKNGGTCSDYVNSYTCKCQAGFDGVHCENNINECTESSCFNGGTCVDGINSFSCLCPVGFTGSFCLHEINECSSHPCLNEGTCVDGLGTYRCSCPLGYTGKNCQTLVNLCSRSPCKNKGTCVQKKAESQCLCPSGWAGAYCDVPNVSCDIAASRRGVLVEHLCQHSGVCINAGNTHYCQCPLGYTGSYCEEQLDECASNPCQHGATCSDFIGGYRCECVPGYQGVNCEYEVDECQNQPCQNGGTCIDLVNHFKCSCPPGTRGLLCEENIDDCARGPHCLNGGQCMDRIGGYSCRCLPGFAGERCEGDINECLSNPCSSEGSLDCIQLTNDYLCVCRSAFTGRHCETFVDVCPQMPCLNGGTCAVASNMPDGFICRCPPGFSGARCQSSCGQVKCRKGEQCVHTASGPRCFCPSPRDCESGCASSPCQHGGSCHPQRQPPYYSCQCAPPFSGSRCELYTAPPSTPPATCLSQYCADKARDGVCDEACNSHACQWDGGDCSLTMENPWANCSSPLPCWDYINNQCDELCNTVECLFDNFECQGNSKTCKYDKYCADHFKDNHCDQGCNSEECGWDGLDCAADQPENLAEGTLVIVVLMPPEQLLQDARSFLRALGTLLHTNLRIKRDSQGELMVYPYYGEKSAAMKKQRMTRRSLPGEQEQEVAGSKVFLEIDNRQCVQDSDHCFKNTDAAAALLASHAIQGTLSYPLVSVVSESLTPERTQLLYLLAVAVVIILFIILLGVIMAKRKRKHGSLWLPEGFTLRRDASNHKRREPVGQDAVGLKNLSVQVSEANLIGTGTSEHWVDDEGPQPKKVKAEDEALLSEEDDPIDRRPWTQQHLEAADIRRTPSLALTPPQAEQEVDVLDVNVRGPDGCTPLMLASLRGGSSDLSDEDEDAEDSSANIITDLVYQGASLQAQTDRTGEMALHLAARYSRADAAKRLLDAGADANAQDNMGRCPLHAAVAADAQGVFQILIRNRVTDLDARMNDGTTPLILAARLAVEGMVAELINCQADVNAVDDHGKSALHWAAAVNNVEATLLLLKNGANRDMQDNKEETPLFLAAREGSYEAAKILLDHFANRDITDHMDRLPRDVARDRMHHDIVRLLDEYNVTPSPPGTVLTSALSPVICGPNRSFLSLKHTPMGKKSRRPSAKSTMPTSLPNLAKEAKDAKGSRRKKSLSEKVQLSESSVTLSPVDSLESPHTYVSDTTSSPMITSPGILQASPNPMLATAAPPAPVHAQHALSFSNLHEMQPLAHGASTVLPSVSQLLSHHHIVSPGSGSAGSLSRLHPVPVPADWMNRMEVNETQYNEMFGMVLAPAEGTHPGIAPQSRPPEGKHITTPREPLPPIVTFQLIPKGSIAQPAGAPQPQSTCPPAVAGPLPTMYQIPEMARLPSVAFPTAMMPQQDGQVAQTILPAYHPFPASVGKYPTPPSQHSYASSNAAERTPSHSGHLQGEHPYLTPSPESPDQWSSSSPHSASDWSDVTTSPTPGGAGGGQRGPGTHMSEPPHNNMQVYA
Sequence of Pro-neuregulin-1, membrane-bound isoform (Homo sapiens) (Q02297 whole entry, looked up, the tested form may be a part, canonical isoform): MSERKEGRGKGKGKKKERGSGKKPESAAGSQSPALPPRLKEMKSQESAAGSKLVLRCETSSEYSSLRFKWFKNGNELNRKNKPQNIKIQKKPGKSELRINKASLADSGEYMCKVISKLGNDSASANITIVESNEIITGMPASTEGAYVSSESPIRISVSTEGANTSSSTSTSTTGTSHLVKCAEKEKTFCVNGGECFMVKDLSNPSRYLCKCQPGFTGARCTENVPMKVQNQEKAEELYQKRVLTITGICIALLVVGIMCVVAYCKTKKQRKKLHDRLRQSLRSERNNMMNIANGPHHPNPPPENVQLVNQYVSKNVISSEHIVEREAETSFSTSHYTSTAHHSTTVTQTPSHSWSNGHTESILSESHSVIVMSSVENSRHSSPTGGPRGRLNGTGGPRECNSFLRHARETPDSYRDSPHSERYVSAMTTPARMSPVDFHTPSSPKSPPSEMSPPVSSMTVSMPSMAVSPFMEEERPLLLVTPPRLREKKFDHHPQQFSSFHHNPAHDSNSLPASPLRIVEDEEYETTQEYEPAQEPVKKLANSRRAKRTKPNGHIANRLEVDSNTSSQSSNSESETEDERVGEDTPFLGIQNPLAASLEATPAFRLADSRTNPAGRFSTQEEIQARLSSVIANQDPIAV

Row | SMILES | composite z-score [1] | composite z-score [2] | composite z-score [3] | composite z-score [4] | composite z-score [5] | composite z-score [6] | composite z-score [7] | z-score [8] | composite z-score [9] | composite z-score [10]
1 | O=C1OCC=C[C@H]2OC34C=CCN(Cn5nnc6ccccc65)C(=O)[C@H]3N(CCCCCCO)C(=O)[C@@H]4[C@@H]12 (stereo not given in full) | 0.492 | -0.334 | -0.163 | -0.54 | -0.522 | 1.91 | 1.52 | 0.215 (inactive) | -0.116 | -0.201
2 | C[C@]1(C(=O)NC2CC2)c2ccccc2C(=O)N(Cc2ccc(OC(F)(F)F)cc2)[C@H]1c1ccc(CO)cc1 | 0.652 | 0.179 | -0.0642 | -0.366 | -1.02 | -0.47 | 0.745 | -1.68 (inactive) | 0.0221 | -0.111
3 | CCCc1cccc(=O)o1 | -0.218 | -0.001 | -0.112 | 0.191 | 0.168 | 0.785 | 1.24 | 0.273 (inactive) | -0.278 | 0.155
4 | C[C@@H]1ON(c2ccc(C(=O)OC(C)(C)C)cc2)[C@H](c2ccc(Br)cc2)[C@H]1C(=O)N1C(=O)OC[C@H]1Cc1ccccc1 | -0.312 | 0.155 | 0.0333 | 0.552 | 1.52 | 1.05 | 1.11 | 0.002 (inactive) | 0.492 | -0.0618
5 | C=CCN1C(=O)[C@@]2(CCC(=O)OC(C)(C)C)N=C(c3ccc(OCCCO)cc3)O[C@H]2c2ccccc21 | 0.324 | 0.198 | 0.0698 | 0.0883 | 0.724 | 0.82 | 1.21 | -2.47 (inactive) | 0.278 | -0.195
6 | CCOC(=O)[C@H]1C/C=C/C[C@H](C(=O)OCC)C(=O)O[C@H]2[C@@H](OC)O[C@H](CO)[C@@H](OC(=O)CCc3ccccc3)[C@@H]2OC1=O | -0.146 | -0.267 | 0.461 | -0.485 | -1.08 | 0.815 | -0.0615 | -1.26 (inactive) | -0.555 | -0.169
7 | COc1ccc(NC(=O)O[C@H]2[C@H](OC(=O)Nc3ccc4c(c3)OCO4)[C@@H](OC(=O)Nc3ccc4c(c3)OCO4)[C@@H](OC)O[C@@H]2CO)cc1 | 0.157 | -0.0536 | 0.0397 | 0.639 | 0.922 | 1.57 | 1.2 | 6.75 (inactive) | 0.4 | -0.0296
8 | O=C(O)[C@]1(Cc2ccccc2)N=C(c2ccc(OCCCO)cc2)O[C@@H]1c1ccccc1 | 0.428 | -1.31 | -0.135 | -0.321 | 0.0148 | 1.45 | 0.847 | -0.737 (inactive) | 0.378 | -0.164
9 | CN1C(=O)C2C=CC(C(O)C3CCCCC3)N(N3CCCCC3)C2C1=O (stereo not given) | -0.0863 | 1.54 | 0.156 | 0.644 | 1.52 | 1.51 | 1.23 | 0.573 (inactive) | 1.01 | 0.398
10 | C=CCOC(=O)[C@H]1[C@@H]2C(=O)O[C@@H](c3ccccc3)[C@@H](c3ccccc3)N2[C@@H](c2ccc(OCCOC(=O)[C@H]3C[C@H]4C(=O)N[C@@H](Cc5ccccc5)C(=O)N4[C@H]3c3ccc(O)cc3)cc2)[C@]12C(=O)Nc1ccc(I)cc12 | 0.558 | 0.412 | -0.0093 | 0.979 | 0.779 | 0.932 | 1.21 | 0.808 (inactive) | 2.17 | -0.582
11 | C=CCOC(=O)[C@@H]1[C@H]2C(=O)O[C@H](c3ccccc3)[C@H](c3ccccc3)N2[C@H](c2ccc(OCCOC(=O)[C@H]3C[C@H]4C(=O)N[C@@H](CC(C)C)C(=O)N4[C@H]3c3ccc(O)cc3)cc2)[C@@]12C(=O)Nc1ccc(I)cc12 | 0.054 | 1.42 | 0.0333 | 0.868 | 0.718 | 0.535 | 1.35 | -0.477 (inactive) | 0.496 | -0.0994
12 | CCOC(=O)[C@@H]1[C@@H]2C(=O)N(CC)C(=O)[C@@H]2C[C@@H]1Sc1ccccc1 | -0.528 | 1.04 | 0.0308 | 0.712 | 1.39 | 0.354 | 1.33 | -1.02 (inactive) | 0.731 | -0.226
13 | NCCCCCCNC(=O)[C@H]1C[C@H]2C(=O)N[C@@H](Cc3ccccc3)C(=O)N2[C@H]1c1ccc(O)cc1 | 0.465 | 0.399 | -0.0334 | 0.0116 | 0.421 | 1.34 | 1.18 | 1.1 (inactive) | 0.377 | -0.196
14 | COC(=O)C1(Cc2ccccc2)C=C2C(=C(C(C)C)C(=O)C2C)CN1 (stereo not given) | 1.63 | 1.26 | 0.0992 | -0.66 | -0.0793 | 1.25 | 0.853 | 3.19 (inactive) | 1.24 | 0.773
15 | CC(=O)n1cc(C(O)C2C=CC3C(=O)N(Cc4ccccc4)C(=O)C3N2n2cnnc2)c2ccccc21 (stereo not given) | -0.317 | 0.47 | -0.0218 | -0.0821 | 0.145 | -0.0307 | 0.351 | 0.186 (inactive) | 0.426 | -0.268
16 | COc1ccc([Si](C)(C)[C@H]2[C@H](CCn3cc([C@H](O)c4ccccc4)nn3)O[C@@]3(C(=O)N(Cc4ccc(N5CCC5=O)cc4)c4ccccc43)[C@@H]2C)cc1 | -0.179 | 1.16 | -0.116 | 0.368 | 0.176 | 0.635 | 0.636 | -2.36 (inactive) | 0.247 | -0.0237
17 | CCOC(=O)C[C@H]1[C@H](OC(=O)Cc2ccc3c(c2)OCO3)[C@@H](NC(=O)C2CCCCC2)c2cc(OCCCO)ccc2N1C(=O)c1ccc2ccccc2n1 | 0.695 | 0.246 | -0.003 | 0.234 | 0.904 | 0.196 | 0.519 | -2.88 (inactive) | 0.857 | -0.335
18 | CCOC(=O)C1=CC[C@@H](c2ccccc2C(F)(F)F)N(S(=O)(=O)c2ccc(C)cc2)C1 | 0.811 | 1.54 | 0.313 | 1.1 | 1.67 | 1.79 | 1.28 | -3.59 (inactive) | 0.997 | -0.0439
19 | Cc1ccc(C(C)CC(O)C2C=CC3C(=O)N(c4ccccc4)C(=O)C3N2Nc2ccc(C(C)C)cc2)o1 (stereo not given) | 1.15 | 1.05 | 0.102 | 0.712 | 1.58 | 1.93 | 0.765 | 0.543 (inactive) | 0.992 | -0.0772
20 | CCOC(=CC(=O)OC)CC(O)c1cccc(Cl)c1 (stereo not given) | 0.201 | 0.071 | -0.0504 | -0.157 | -0.124 | 1.43 | 1.37 | -3.65 (inactive) | -0.595 | -0.303
21 | C=CCC(OC(C)=O)[C@@H]1[C@@H](N(Cc2cc3ccccc3o2)C(=O)c2ccc(C)cc2)c2cc(OCCCO)ccc2N1C(=O)Cc1ccc2ccccc2c1 (stereo not given in full) | 0.222 | -0.603 | 0.0755 | 0.113 | -0.242 | -0.0075 | -0.345 | -0.286 (inactive) | 0.292 | 0.107
22 | COC(=O)[C@@]1(Cc2ccc(OC)cc2)[C@H]2c3cc(C(=O)N(C)C)n(CCc4c[nH]c5ccc(O)cc45)c3C[C@H]2CN1C(=O)c1ccccc1 | 1.27 | -0.0234 | 0.147 | 1.04 | 1.69 | 1.91 | 1.25 | 1.5 (inactive) | 1.7 | 0.177
23 | NC(=O)N1C(=O)C2C(C1=O)C1C=C(CCCO)C2C(c2cccs2)N1Cc1cc2c(cc1Br)OCO2 (stereo not given) | -0.137 | 0.314 | -0.0036 | 0.0276 | 0.0449 | 0.453 | 1.16 | -1.85 (inactive) | 0.117 | -0.0645
24 | CN(C)C(=O)[C@]1(CCC(=O)OC(C)(C)C)N=C(c2ccc(OCCCO)cc2)O[C@@H]1c1ccccc1 | -0.175 | 0.527 | -0.016 | 0.776 | 1.3 | 1.91 | 1.4 | 0.788 (inactive) | 0.268 | -0.0645
25 | O=C1OC[C@@H](c2ccccc2)N2CC(/C=C/c3ccccc3)=CC12 (stereo not given in full) | 0.528 | -0.477 | -0.222 | -0.77 | -1.18 | -0.586 | 0.219 | -0.639 (inactive) | -1.31 | -0.268
26 | COCCOC(=O)N1C(=O)[C@@]2(c3cc(C#Cc4ccc(OC)cc4)ccc31)[C@H](C(=O)N1CCN(c3ncccn3)CC1)[C@H]1C(=O)O[C@H](c3ccccc3)[C@H](c3ccccc3)N1[C@@H]2c1ccccc1OCCO | -0.0234 | 0.0841 | -0.124 | 0.475 | 0.711 | 0.0925 | 1.02 | -0.425 (inactive) | 0.0402 | -0.0994
27 | C=C(/C(=C/C[C@@H](OC(=O)c1ccncc1)c1ccc(OCCO)cc1)c1cc(C(=O)OC)ccc1OC)C(C)C | -0.445 | 1.24 | -0.139 | 0.93 | 0.833 | 0.679 | 1.13 | 0.317 (inactive) | 0.0136 | -0.399
28 | COCC(=C=CC[C@H](O)c1cccc(OCCO)c1)C[C@H](O)c1ccccn1 | -0.203 | -0.3 | -0.135 | 0.18 | -0.542 | 1.24 | 1.44 | 0.0158 (inactive) | 0.395 | -0.0618
29 | O=C1C2C=CC(C(O)c3cc(C(F)(F)F)cc(C(F)(F)F)c3)N(Nc3ccc([N+](=O)[O-])cc3)C2C(=O)N1c1ccccc1 (stereo not given) | -0.25 | 0.466 | 0.0678 | 0.94 | 1.67 | 1.86 | 1.17 | 0.0404 (inactive) | 0.598 | -0.166
30 | O=C(CS)NCCCCCCNC(=O)[C@H]1C[C@H]2C(=O)N[C@@H](Cc3ccccc3)C(=O)N2[C@H]1c1cccc(OCCO)c1 | -0.165 | 0.605 | 0.0465 | 1.16 | 1.56 | 1.36 | 1.41 | 0.328 (inactive) | 0.928 | -0.145
